Bioassay records from PubChem BioAssay.
Hits are enriched below; roughly 1.7% of the tested compounds scored in any of these assays.
GLP-1R agonist = activates the human GLP-1 receptor | P43220 | HEK293 GLP-1R CRE-luciferase, luminescence, 4-6 h; cells express a hypersensitive GLP-1R form | Potency, µM (top dose mostly 45.6 µM), for inactives: at the highest dose activation, actives largely listed as activators | 380,000 compounds, 0.007% hits; note: % of control where 0% means no effect
Target sequence (P43220 whole entry, looked up): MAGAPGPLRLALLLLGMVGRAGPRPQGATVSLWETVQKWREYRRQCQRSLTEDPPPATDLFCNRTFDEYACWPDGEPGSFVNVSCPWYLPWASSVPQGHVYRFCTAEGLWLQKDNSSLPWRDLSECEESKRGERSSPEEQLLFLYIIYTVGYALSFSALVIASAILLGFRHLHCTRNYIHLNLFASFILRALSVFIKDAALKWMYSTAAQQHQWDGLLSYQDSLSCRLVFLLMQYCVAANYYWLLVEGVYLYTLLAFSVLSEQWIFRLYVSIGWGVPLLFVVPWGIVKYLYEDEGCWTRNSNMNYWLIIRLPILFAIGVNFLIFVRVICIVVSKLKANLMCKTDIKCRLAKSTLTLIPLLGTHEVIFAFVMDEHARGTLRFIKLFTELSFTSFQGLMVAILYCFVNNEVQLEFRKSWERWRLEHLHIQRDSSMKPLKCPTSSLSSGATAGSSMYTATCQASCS
GLP-1R inv ag = GLP-1 receptor (human) inverse agonism; 410,000 compounds, 1.6% hits; AID 624417; Potency, µM (titrated, usually from 38.3 µM), inactives show at the top dose activity change, negative = inhibition, usual class: inhibitors; HEK293 GLP-1R CRE-luciferase, luminescence, 24 h; GLP-1R form is constitutively active; note: % is set by controls: 0 for no effect and ±100 for the full control effect; nearly all actives have a fitted effect of over 55% in size
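Luminescence readout: a drop in cAMP-driven luciferase signal flags inverse agonism at a constitutively active GLP-1R stably expressed in HEK293. Compound exposure lasted 24 hr at 37 deg C, 5% CO2.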
GLP1R cytotox = cytotoxic in the GLP-1 receptor inverse agonist counter-screen. 410,000 compounds, 0.13% hits. AID 624418. Potency, µM (series often up to 38.3 µM), inactives show top-dose activity change, negative = inhibition, actives largely listed as inhibitors. HEK293 cAMP-luciferase reporter cells, luminescence, 24 h;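 note: loss of luciferase light is scored as toxicity; % is set by controls: 0 for no effect and ±100 for the full control effect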
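Step one: seed cells (200 cells/uL, DMEM with 10% Nu serum, 1% pen-strep). Step two: 12-hour incubation at 37 deg C. Step three: pin 23 nL compound, incubate 24 hr. Step four: add luciferase reagent, read luminescence 12 min later.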
PTHR1 ag = activates the human parathyroid hormone receptor PTHR1; Q03431; HEK293 GP2 PTHR1 cells, GloSensor cAMP luminescence, 1 h; Potency, µM (highest dose often 115 µM), inactives show at the highest dose activation, usual class: activators; 410,000 compounds, 0.075% hits; AID 743266; note: nearly all actives have a fitted effect of over 55% in size
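HEK-293-derived GP2 cells expressing PTHR1 and a GloSensor cAMP reporter, 3,000/well, plated overnight, given luciferin plus IBMX (each 0.5 mM as added) for 1 h at 37 °C, then compound for 1 h at 37 °C. Luminescence was read after 15 min at room temperature.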
An asterisk follows results filed as active; i = inactive; ? = inconclusive; / = not tested or not shown; [ ] = remark or other dose. Calls come from the whole dose curve; as a rule, active = well fitted curve in the direction sought with a large enough effect; inconclusive = small, poorly fitted or top-dose-only effect, or another doubt; inactive = no such curve, though single readings can be large; an effect the other way counts as inactive or inconclusive. Potency is the fitted concentration of half-maximal effect.

SMILES	GLP-1R agonist	GLP-1R inv ag	GLP1R cytotox	PTHR1 ag
Cc1nc2scc(C)n2c(=O)c1S(=O)(=O)Nc1cccc(O)c1	/	4.8%	15.9%	-23.9%
Cc1ccc(NC(=O)CN2CCCC2c2cccs2)cc1S(=O)(=O)N1CCCCC1 (stereo unspecified)	7.1%	4.47µM*	0.5%	-40.7%
CCN(C(=O)CSc1nc(-c2ccc(C(C)C)cc2)no1)c1ccccc1	/	11.2µM*	3.4%	-51.0%
COc1cccc(CN2CCN(Cc3cc(OC)c(OC)c(OC)c3)CC2)c1OC	-0.3%	16.1%	-0.7%	-5.8%
COc1cc(NC(=O)Cn2nc(C(F)(F)F)c3c2CCCC3)c(OC)cc1Cl	/	-8.7%	-14.5%	11.9%
Cc1ccc(C)c(NC(=O)CSc2ccc3nc(-c4ccccc4)cn3n2)c1	/	-0.8%	-1.2%	-30.5%
CCN1CCSc2ccc(C(=O)NCc3cccc(F)c3)cc21	7.1%	?	2.5%	-67.7%
Cc1c(O)ccc(/C=N/Nc2nc(-c3cccnc3)nc3ccccc23)c1O	11.9%	10µM*	?	i
Cc1[nH]n2c(=O)cc(-c3ccc(Cl)cc3)nc2c1-c1ccccc1	-15.9%	2.82µM*	98.4%	-32.1%
Cc1ccc(S[C@@H](CCN2CC[C@H](C)CCC2=O)c2ccccc2)cc1	13.0%	?	-10.4%	-84.7%
COc1ccc(-c2c(C)nn3c(C(F)(F)F)cc(-c4ccccc4)nc23)cc1OC	/	0.9%	4.5%	-19.3%
COc1ccc(C(C(=O)NC2CCCC2)N(C(=O)c2ccoc2C)c2ccccc2)cc1 (stereo unspecified)	8.2%	?	-11.2%	-19.1%
COc1ccc(C)cc1NC(=O)C(Cc1ccccc1)NS(=O)(=O)c1ccc(Br)s1 (stereo unspecified)	/	?	-17.7%	i
O=C(NCc1ccccc1F)C1CCN(Cc2cc3ccccc3n2Cc2cccc(Cl)c2)CC1	/	?	1.7%	-24.2%
Cc1n[nH]c(C)c1S(=O)(=O)N(CC(=O)Nc1ccc(C(F)(F)F)cc1)c1ccc(C(C)C)cc1	/	10µM*	-11.8%	-42.4%
CCCCOc1ccc(C2C(=O)N(C3CCCCC3)CC(=O)N2CCCC)cc1 (stereo unspecified)	/	-15.2%	-13.4%	i
Clc1ccc(SCCCCN2CCNCC2)cc1	0.1%	1.78µM*	-19.1%	i
Cc1[nH]n(C(N)=S)c(=O)c1N=Nc1ccc2ccccc2c1	2.8%	?	?	-35.6%
O=C1CCCc2ccccc2N1Cc1ccccc1Cl	53.2%	?	13.5%	-6.5%
NNC(=O)Cn1c(-c2nonc2N)nc2ccccc21	1.9%	-22.2%	14.2%	-4.8%
CC(=O)c1ccc(OCc2cc(C(=O)N(C)Cc3nc4c(C)cccc4[nH]3)no2)cc1	1.0%	1.1%	7.2%	-31.0%
O=C(Nc1ccc2ccccc2c1)C(C1CC1)n1c(=O)c(-c2cc3ccccc3[nH]2)nc2ccccc21 (stereo unspecified)	/	5.01µM*	i	i
Cc1ccc(CCNC(=O)CCS(=O)(=O)c2cc3c(cc2Cl)NC(=O)CO3)cc1	-1.2%	14.1%	-5.1%	i
CN(c1nc2ccccc2nc1Cl)S(=O)(=O)c1ccccc1	13.1%	10µM*	-7.1%	-25.4%
O=C(Nc1ccc(F)cc1F)N1CCN(c2ccc(Cl)c(Cl)c2)CC1	/	11.2µM*	1.6%	-87.7%
SMILES	GLP-1R agonist	GLP-1R inv ag	GLP1R cytotox	PTHR1 ag
Cn1nc(C(F)(F)F)c(C(=O)Nc2ccc(F)cc2F)c1Sc1cccc(Cl)c1	-10.4%	12.6µM*	-0.7%	i
NCCCC[C@H](NC(=O)[C@@H]1CCCN1C(=O)[C@@H]1CSSC[C@H](NC(=O)CNC(=O)CNC(=O)CN)C(=O)N[C@@H](Cc2ccc(O)cc2)C(=O)N[C@@H](Cc2ccccc2)C(=O)N[C@@H](CCC(N)=O)C(=O)N[C@@H](CC(N)=O)C(=O)N1)C(=O)NCC(N)=O	-0.3%	/	/	/
CCOc1ccc(C2c3[nH]c4ccccc4c3CCN2C(=O)CCC2CCCC2)cc1 (stereo unspecified)	/	1.26µM*	0.7%	i
CC(O)C(NS(=O)(=O)c1ccc(Cl)cc1)C(=O)OCC(=O)c1c[nH]c2ccccc12 (stereo unspecified)	7.7%	5.62µM*	-13.9%	-24.5%
Cc1ccc(C)c2sc(N3CCN(C(=O)C(C)(C)C)CC3)nc12	/	?	5.1%	-6.9%
Cc1cc(O)c(/C=N/Nc2ccc(Cl)cc2)c(=O)o1	1.9%	?	-19.3%	-35.4%
Cc1ccc(CNC(=O)C(Cc2ccccc2)NS(=O)(=O)c2ccc(Br)s2)cc1 (stereo unspecified)	6.8%	10µM*	-10.2%	-22.4%
O=C(NN=C1CCCC1)c1[nH]c2ccc(Cl)cc2c1-c1ccccc1	20.6%	3.16µM*	?	-10.0%
CCc1ccc(N(C(=O)c2ccoc2C)C(C(=O)NC2CCCC2)c2ccc(OC)cc2)cc1 (stereo unspecified)	-4.4%	10µM*	?	i
Cc1ccc(C)c(N2CCN(C(=O)c3ccccc3Br)CC2)c1	0.8%	?	12.9%	i
Cn1nc(C(F)(F)F)c(-c2ccc(Br)cc2)c1NC(=O)c1ccco1	-5.0%	7.08µM*	-11.5%	-29.1%
COc1ccc(N2CCN(C(=O)Nc3cccc(C(F)(F)F)c3)CC2)cc1	6.2%	10µM*	4.1%	-86.6%
CC(C)N(C(=O)CSc1nc2ccccc2n1Cc1ccccc1F)C(C)C	4.4%	2.24µM*	-3.3%	-26.4%
CC(C)c1nnc(NC(=O)c2nc(S(=O)(=O)Cc3ccccc3F)ncc2Cl)s1	-10.4%	?	?	-32.8%
CCNCc1nc2cc(Cl)ccc2c(=O)[nH]1	3.5%	10µM*	?	29.4%
CC(=O)Nc1cccc(-c2ccnc3c2CC(C)(C(=O)Nc2cccc(C(F)(F)F)c2)O3)c1 (stereo unspecified)	2.4%	11.2µM*	-33.6%	-24.2%
CCOc1ccc(NC(=O)CN2C(=O)COc3ccc(S(=O)(=O)NC4CCCC4)cc32)cc1	/	-23.6%	-19.8%	i
OC1OC[C@@H](O)[C@H](O)[C@@H]1O (stereo partly specified)	-1.2%	/	/	/
Cc1cc(C)cc(NC(=O)C(=S)NCc2ccccc2)c1	-3.4%	11.2µM*	1.2%	-0.1%
Cc1ccccc1N1CCN(Cc2c[nH]c3ccccc23)CC1	-1.8%	?	?	3.98µM*
Cc1nc2sc(C(N)=O)c(N)c2c2c1CCCC2	-5.6%	1.12µM*	16.7%	-13.5%
NC1=NC[C@@H](Cc2ccc(O)cc2)N1CCC12CC3CC(CC(C3)C1)C2	12.4%	8.91µM*	-12.2%	-25.5%
COc1cccc(-c2csc(N3CCN(C(=O)Nc4ccccc4Cl)CC3)n2)c1	-2.0%	?	-9.1%	-44.8%
COc1cccc(CN2CCN(Cc3cccc(Oc4ccccc4)c3)CC2)c1OC	-2.2%	6.31µM*	?	-35.3%
CCOC(=O)Cc1ccc(NC(=O)N2CCc3c(sc4c3CCCC4)C2c2ccc(F)cc2)cc1 (stereo unspecified)	/	3.98µM*	0.1%	i
CCOc1ccccc1NC(=O)CSc1nc2ccccc2nc1N1CCCC1	-1.1%	?	2.7%	-13.3%
Cc1ccc2c(=O)c(C(=O)c3ccccc3)cn(CC(=O)Nc3ccc4c(c3)OCCO4)c2n1	/	7.5%	4.1%	i
CCOc1ccc(CCNCc2c(C(=O)O)n(Cc3ccc(C)cc3)c3cc(OC)ccc23)cc1	/	-24.1%	-10.7%	-75.9%
COc1nc(Cl)cn(-c2ccc(C)cc2)c1=O	0.4%	15.0%	-12.9%	i
